High-throughput results (PubChem BioAssay)
The list is not random: actives were taken first. Their share in the collection is about 9%.
HP1b chromo inh = HTS for Inhibitors of HP1-beta Chromodomain Interactions with Methylated Histone Tails; AlphaScreen HP1-beta / biotin-H3K9me3 peptide binding; Potency, µM (doses to about 114 µM), actives largely listed as inhibitors; 390,000 tested, 0.56% active; note: nearly all actives have a fitted effect of over 70% in size
Target sequence (P83916 whole entry, looked up): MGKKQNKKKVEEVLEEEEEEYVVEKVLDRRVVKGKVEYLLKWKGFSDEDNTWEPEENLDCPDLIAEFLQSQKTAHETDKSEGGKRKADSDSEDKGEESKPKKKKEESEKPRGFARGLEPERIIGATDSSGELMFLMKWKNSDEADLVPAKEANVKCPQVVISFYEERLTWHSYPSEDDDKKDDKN
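AlphaScreen: HP1-beta (50 nM) preformed 30 min with biotin-H3(1-18)K9me3 peptide (50 nM) in PBS pH 7.4, 0.01% Tween-20. Compound added for 30 min at RT, then streptavidin donor/nickel chelate acceptor beads (10 ug/mL) for 30 min.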
JMJD2A Tudor inh = qHTS Assay for Inhibitors of JMJD2A-Tudor Domain. Lysine-specific demethylase 4A (Homo sapiens), O75164. AlphaScreen JMJD2A-Tudor / H3K4me3 peptide binding. Potency, µM (series often up to 114 µM), actives largely listed as inhibitors. 390,000 tested, 4.4% active. AID 504339, 2011; note: nearly all actives have a fitted effect of over 50% in size
BAZ2B block = qHTS Assay for Inhibitors of BAZ2B; AlphaScreen BAZ2B-H3K14Ac peptide displacement; Potency, µM (titrated, usually from 114 µM), most hits filed as inhibitors; 360,000 tested, 4.4% active; AID 504333, 2011; note: nearly all actives have a fitted effect of over 60% in size
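AlphaScreen displacement: compounds (up to 110uM) incubated 30 min at room temperature with a preformed 50 nM BAZ2B/50 nM biotinylated H3K14Ac peptide complex in PBS pH 7.4 with Tween-20. Donor and acceptor beads at 10 ug/mL final added, 20 min light-protected before reading.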
PLK1 PBD inh = qHTS for Inhibitors of PLK1-PDB (polo-like kinase 1 - polo-box domain): Primary Screen; Plk1 PBD binding of FITC phosphopeptide, fluorescence polarization; Serine/threonine-protein kinase PLK1 (Homo sapiens), P53350; AID 720504, 2013; Potency, µM, actives largely listed as inhibitors; 360,000 tested, 2.8% active; note: series mostly up to about 57 µM; nearly all actives have a fitted effect of over 65% in size
12-LOX inh = Primary qHTS assay for inhibitors of human arachidonate 12S-lipoxygenase (ALOX12): Round 2; Polyunsaturated fatty acid lipoxygenase ALOX12 (Homo sapiens), P18054; purified 12hLO, xylenol orange hydroperoxide absorbance; Potency, µM (series often up to 108 µM), usual class: inhibitors; 580,000 tested, 1.1% active
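Purified human 12hLO at 150 nM in 25 mM Hepes, 0.01% Triton X-100, pH 7.0, preincubated 15 min at room temperature with compound. Reaction started with 40 uM arachidonic acid, 30 min at room temperature. Hydroperoxide measured by Fe-xylenol orange, 573/405 nm absorbance ratio.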
G9a block = qHTS Assay for Inhibitors of Histone Lysine Methyltransferase G9a; 350,000 tested, 8.8% active; Potency, µM (top dose mostly 102 µM), hits mostly inhibitors; Histone-lysine N-methyltransferase EHMT2 (Homo sapiens), Q96KQ7; G9a H3K9 monomethylation, AlphaScreen, 2 h; AID 504332, 2011; note: nearly all actives have a fitted effect of over 75% in size
Target sequence (Q96KQ7 913-1193 limits assumed): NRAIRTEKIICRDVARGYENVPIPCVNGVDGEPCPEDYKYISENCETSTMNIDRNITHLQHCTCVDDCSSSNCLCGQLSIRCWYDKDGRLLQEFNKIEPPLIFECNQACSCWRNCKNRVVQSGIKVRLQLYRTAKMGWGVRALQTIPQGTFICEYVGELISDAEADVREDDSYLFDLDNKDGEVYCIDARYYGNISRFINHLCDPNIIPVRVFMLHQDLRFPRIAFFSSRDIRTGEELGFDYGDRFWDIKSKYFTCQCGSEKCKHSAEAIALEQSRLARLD
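Readings reflect AlphaScreen signal from monomethyl-H3K9 antibody detection. HMT at 20 nM; substrate b-H3K9 500 nM; cofactor SAM 20 uM; 2 h RT reaction; compounds tested as titrations in qHTS with 15 min preincubation.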
Numbers stand for hits; - = inactive; ? = inconclusive; . = no result shown; ! = not confirmed by another sample; [ ] = remark or other dose. Calls come from the whole dose curve; as a rule, active = well fitted curve in the direction sought with a large enough effect; inconclusive = small, poorly fitted or top-dose-only effect, or another doubt; inactive = no such curve, though single readings can be large; an effect the other way counts as inactive or inconclusive.

SMILES | HP1b chromo inh | JMJD2A Tudor inh | BAZ2B block | PLK1 PBD inh | 12-LOX inh | G9a block
O=C(O)CCn1c(CO)nc2ccccc21 | - | - | 56µM | - | - | -
O=[N+]([O-])c1ccc2nc(-c3cccnc3)[nH]c2c1 | - | - | ? | - | - | .
CCOC(=O)C1=C(CBr)NC(=O)NC1C (stereo not given) | - | ? | 50µM | - | - | 28µM
CC1Sc2ccc(S(=O)(=O)CCC(=O)N(C)Cc3ccco3)cc2NC1=O (stereo not given) | - | - | - | ? | - | -
COc1ccc(N2CCN(C(=O)CN(c3cccc(OC)c3)S(=O)(=O)c3ccccc3)CC2)cc1 | ? | ? | ? | - | - | 8.91µM
CCOCc1nnc(NC(=O)c2cc(C(=O)OC)cc([N+](=O)[O-])c2)s1 | - | 45µM | ? | 27µM | - | 50µM
CN(C)c1ccc(NC(=O)Cn2cc(S(=O)(=O)Cc3ccccc3Cl)c3ccccc32)cc1 | - | ? | 25.1µM | . | - | 5.01µM
CC(C)c1ccc(CN(C(=O)c2cc(=O)c3cc(Cl)ccc3o2)C2CCS(=O)(=O)C2)cc1 (stereo not given) | . | . | . | . | - | .
Cc1[nH][nH]c(=O)c1C(c1ccc(-c2cccc(Cl)c2)o1)c1c(C)[nH][nH]c1=O | ? | 44.7µM | 39.8µM | 11.9µM | . | .
Oc1ccc(N2CCN(c3ncnc4sc(-c5ccccc5)cc34)CC2)cc1 | ? | 16µM | 40µM | - | ? | 3.2µM
COc1ccc2cc(CN(CC3COCCO3)S(=O)(=O)c3ccccc3)c(=O)[nH]c2c1 (stereo not given) | - | - | - | - | - | -
CC1CCC(C(C)C)C(OCC(O)C[N+]2(C)CCCCC2)C1 (stereo not given) | ? | - | - | - | - | 50µM
Cc1cc(C)nc(-n2nc(C)c3c(=O)[nH]c(C(F)(F)F)nc32)n1 | - | 79µM | - | - | - | -
Cc1ccc2c(=O)cc(C(=O)Nc3ccc(S(=O)(=O)Nc4ncccn4)cc3)oc2c1C | - | - | - | . | ? | -
CC(C)C(=O)N1CCC2(CC1)OCC(C(=O)N1CCCC1)N2C(=O)c1ccccc1 (stereo not given) | . | . | . | . | - | .
COC(=O)C1=C(C)N(Cc2ccccc2C(F)(F)F)C(=NCc2cccc(C(F)(F)F)c2)NC1c1ccc(C(F)(F)F)cc1 (stereo not given) | . | . | . | . | - | .
CCC(=O)Nc1ccc(C(=O)COC(=O)c2nc3nccc(C)n3n2)cc1 | ? | 40µM | 10µM | ? | - | -[12.7 µM]
CC(=O)c1cc(-c2ccccc2)n(CC(=O)NC(C)(C)C)c1C | - | - | 50.1µM | - | - | -
Cc1ccc(N(Cc2cc(=O)[nH]c3ccccc23)C(=O)C(C)C)c(C)c1 | - | - | - | - | - | ?
O=C(NC1=NCCS1)C12CC3CC(C1)CC(C(=O)NC1=NCCS1)(C3)C2 | - | 56µM | 50µM | - | - | ?
O=C(Nc1ccc(C(=O)N2CCCCC2)cc1)c1ccc(Br)cc1 | - | - | - | - | - | -[12.7 µM]
O=C(COC(=O)c1cccc(S(=O)(=O)N2CCc3ccccc3C2)c1)NCc1ccco1 | - | - | 50.1µM | - | - | ?
CCOc1ccc(Br)cc1S(=O)(=O)N1CCC(C(N)=O)CC1 | - | - | - | - | - | -
NCCOc1ccccc1Cc1ccccc1 | - | - | ? | - | - | -
Cc1cc(C(=O)Nc2cccc(-c3nc(CNC(=O)c4cnccn4)c(C)o3)c2)c(C)o1 | . | . | . | . | - | .
SMILES | HP1b chromo inh | JMJD2A Tudor inh | BAZ2B block | PLK1 PBD inh | 12-LOX inh | G9a block
Oc1ccc(-c2csc(Nc3ccc4c(c3)OCO4)n2)c(O)c1 | ? | 56.2µM | . | - | 31.6µM | .
O=C(NCc1ccco1)c1c2c(nc3ccccc13)CCC2 | ? | ? | 50µM | 3µM | - | 40µM
Clc1ccc(OCc2nc(-c3ccc(Br)o3)no2)cc1 | - | - | - | - | - | -
COc1ccc(/C=C2\CN(Cc3ccccc3)C/C(=C\c3ccc(OC)cc3)C2=O)cc1 | ? | ? | ? | - | - | 18µM
CCc1n[nH]c(=S)n1/N=C/c1ccccn1 | ? | 7.94µM | 50.1µM | - | ? | -[0.501 µM]
CCOC(=O)c1c(NC(=O)COC(=O)c2cnccn2)sc(C(=O)NC)c1C | - | - | - | - | - | -[0.501 µM]
COc1ccc(NC(=O)CSc2c3c(nc4ccccc24)CCC3)c(OC)c1 | - | - | - | - | - | -
Nc1nnc(SCC(=O)c2ccco2)s1 | - | - | - | - | - | -[0.501 µM]
COc1cccc(CNc2ccc(F)c([N+](=O)[O-])c2)c1O | - | ? | - | - | ? | 50µM
Cc1cccc(Cn2c(N3CCN(CCO)CC3)nc3c2c(=O)[nH]c(=O)n3C)c1 | - | - | - | - | - | -
COc1ccc(S(=O)(=O)N2N=C(c3cccc(NS(C)(=O)=O)c3)CC2c2ccco2)cc1 (stereo not given) | - | - | - | - | - | 44.7µM
S=C(Nc1ccc(CN2CCCCC2)cc1)Nc1cccc(Cl)c1Cl | - | ? | - | ? | - | 40µM
COc1ccc(C=NNc2ccc(S(=O)(=O)Nc3ccccc3C(=O)O)cc2[N+](=O)[O-])c(OC)c1 | 20µM | 35µM | . | 30µM | . | .
COc1ccc(CN2CCC(Cc3ccccc3)CC2)c(C)c1C | - | 28µM | ? | - | ? | ?
Cc1cc2c(cc1S(=O)(=O)N(C)C1CCCCC1)OCC(=O)N2 | - | - | - | - | - | -
CC1CCC(NC(=O)CNC(=O)Cc2cccc3ccccc23)CC1 (stereo not given) | - | ? | - | 24µM | - | -
CCN(CC)S(=O)(=O)c1ccc(Cl)nc1 | - | - | . | - | - | -
COc1ccc(CNC(=O)Cn2c(=O)c3cccn3c3ccccc32)cc1 | - | - | - | . | - | -
CC(=O)c1cccc(N2Cc3ccccc3C2=NC(=O)CCl)c1 | - | 35.5µM | - | 13.4µM | - | 31.6µM
O=C(CCNC(=O)N1CCn2c1nc1ccccc12)NCc1ccc(F)cc1 | - | - | - | - | - | -
COc1cc(/C=C2/NC(=O)NC2=O)cc(Br)c1OCc1cccc(F)c1 | . | . | . | . | - | .
COc1cc(/C=N/NC(=S)NC2CC3C=CC2C3)cc(OC)c1OC (stereo not given) | - | - | ? | - | ? | ?
COc1ccc(NC(=O)CSC2=C(C#N)C(c3ccco3)C3=C(CCCC3=O)N2)c(OC)c1 (stereo not given) | - | - | 79µM | - | 18µM | 45µM
Cc1n[nH]c(C)c1NC(=O)CN1CCN(S(=O)(=O)c2ccc(C(F)(F)F)cc2)CC1 | ? | 4.5µM | . | - | - | .
CC(c1ccccc1)n1c(S(=O)(=O)O)nc2ccccc21 (stereo not given) | - | - | - | - | - | -
Cc1ccnc2nc(C(=O)Nc3nccs3)nn12 | - | 10µM | ? | - | ? | ?
CC(=O)c1cccc(NC(=O)CN(c2cc(C)cc(C)c2)S(=O)(=O)c2c(C)noc2C)c1 | - | - | . | . | - | -
CCCN(CCC)CC(C)(C)NS(=O)(=O)c1ccc(Cl)cc1 | ? | 2.51µM | ? | - | ? | ?
CCOc1cc(/C=C/C(=O)c2ccc(C)cc2)cc(Cl)c1O | . | . | . | . | 22µM | .
Cc1n[nH]c(=S)n1/N=C/c1ccc(OCc2ccc(Cl)cc2Cl)cc1 | - | - | - | - | - | 11.2µM
